# Source: ChEMBL document CHEMBL3988442, “University of Dundee, Small-Polar-MMV Screening Library” (2021)
# About 1,000 (1.4%) of roughly 69,000 compounds showed an effect of 50% or more. Shown is part of a subset that was picked to be rich in strong results.
# System: Leishmania donovani
# Test: Leishmania intramacrophage assay
# Format: functional, organism-based
# Design: scale not given: in the data most compounds retested in dose-response had high values
smiles,measurement,setting,value
CN(C)c1ccc(NC(=O)c2cccc(N(C)C)c2)nc1,Percent Effect,"30.3 µM, […]",-2.123%
CCC(Nc1nc(C)nc2c1cnn2C)c1ncnn1CC (stereo unspecified),Percent Effect,"30.3 µM, […]",26.92%
O=C(CCn1ccc2cc(Br)ccc21)/N=c1\[nH]nc(C2CCCO2)s1 (stereo unspecified),Percent Effect,"30.3 µM, […]",4.273%
Cc1ccoc1-c1nnc(CNCC2CCCN2c2cccnn2)o1 (stereo unspecified),Percent Effect,"30 µM, 30.03 µM",-17.44%
COCCN(C)C[C@@H]1CN(C(=O)c2ccc(C)cc2)C[C@@H]1CO,Percent Effect,"30.3 µM, […]",11.58%
CN1CCCC2(CCN(C(=O)Cn3ncc4ccccc4c3=O)C2)C1=O (stereo unspecified),Percent Effect,"30.3 µM, […]",-13.05%
Cc1ccc(CN2CCN(CC(=O)N(C)C)[C@@H]3CS(=O)(=O)C[C@@H]32)cc1C,Percent Effect,"30.3 µM, […]",18.74%
COc1ccc(-c2noc(C(N)CCSC)n2)cc1 (stereo unspecified),Percent Effect,"30.3 µM, […]",-25.69%
N[C@H]1CN(CCCOc2ccccc2)C[C@@H]1C1CC1,Percent Effect,"30.3 µM, […]",66.02%
NC(=O)c1ccc(OCCCN2C[C@H](C3CC3)[C@@H](N)C2)cc1,Percent Effect,"30.3 µM, […]",42.52%
N[C@H]1CN(CCOc2ccc(F)cc2)C[C@@H]1C1CC1,Percent Effect,"30.3 µM, […]",44.73%
COCc1nn(C(C)C)c2c1CCN(Cc1nccs1)C2.O=C(O)C(F)(F)F,Percent Effect,"30.3 µM, […]",-18.46%
CCCc1c(C2CCOC(C)(C)C2)nc(N)c(C#N)c1-c1cnn(C)c1 (stereo unspecified),Percent Effect,"30.3 µM, […]",65.78%
Cc1c(C2CCOC(C)(C)C2)nc(N)c(C#N)c1-c1ccc(O)cc1 (stereo unspecified),Percent Effect,"30.3 µM, […]",-5.002%
CCn1cc(-c2c(C)c(C3CCOC(C)(C)C3)nc(N)c2C#N)cn1 (stereo unspecified),Percent Effect,"30.3 µM, […]",20.42%
CC(C)Oc1ccc(CN2CCC(c3n[nH]c4ncccc34)CC2)cc1,Percent Effect,"30.3 µM, […]",1.844%
Cc1ccccc1N1CCN(c2cc(N(C)C)ncn2)C(C)C1 (stereo unspecified),Percent Effect,"30.3 µM, […]",15.61%
Cc1ccc(N2CCN(c3ccccc3C)CC2C)nn1 (stereo unspecified),Percent Effect,"30.3 µM, […]",9.128%
Cc1ccccc1N1CCN(c2ccncn2)C(C)C1 (stereo unspecified),Percent Effect,"30.3 µM, […]",61.35%
Cc1nn(C)c(C)c1CN(C)c1nc(C2CCCC2)nc2c1cnn2C,Percent Effect,"30.3 µM, […]",17.71%
CN1CCC(c2n[nH]c3ncccc23)C1.O=CO (stereo unspecified),Percent Effect,"30.3 µM, […]",16.17%
CCc1cnc(CN(C(C)=O)C2CCN(CC(=O)N3CCCC3)C2)o1 (stereo unspecified),Percent Effect,30 µM,28.38%
Cc1cc(NCCS(C)(=O)=O)nc2ccccc12,Percent Effect,"30.3 µM, […]",25.68%
Cc1cc(NCCN)nc2ccccc12.O=[N+]([O-])O,Percent Effect,"30.3 µM, […]",54.09%
Cc1cc(NCCCNS(C)(=O)=O)nc2ccccc12,Percent Effect,"30.3 µM, […]",-8.515%
CC(C)c1nc(CN(C)C(=O)c2cn3ccsc3n2)cs1,Percent Effect,"30.3 µM, […]",-3.628%
CC(=O)Nc1nc(CS(=O)(=O)CCCc2ccccc2)cs1,Percent Effect,"30.3 µM, […]",22.96%
CCCC(C)CS(=O)(=O)NCCc1csc(N2CCCC2)n1 (stereo unspecified),Percent Effect,"30.3 µM, […]",65.07%
CCC(C)CS(=O)(=O)NCCc1csc(N2CCCC2)n1 (stereo unspecified),Percent Effect,"30.3 µM, […]",43.99%
O=C(O)C(F)(F)F.O=C(c1cccc(Cl)c1)N1CC[C@H]2[C@H]1CCN2CC1CC1,Percent Effect,"30.3 µM, […]",23.02%
Cc1cc(C)n(CC2CCCN2CC(=O)N(C)Cc2ccc(C)o2)n1 (stereo unspecified),Percent Effect,"30.3 µM, […]",94.04%
Cc1ncn(CCNC(=O)Nc2ccc(F)c(Cl)c2)c(=O)c1C,Percent Effect,"30.3 µM, […]",0.8424%
CC(C1CC1)N(C(=O)CNc1ccc(C#N)cc1)C1CC1 (stereo unspecified),Percent Effect,"30.3 µM, […]",26.89%
CCc1nncn1CCNC(=O)Nc1ccc(OC)c(C)c1,Percent Effect,"30.3 µM, […]",5.132%
COc1ccc(OC)c(Nc2nc3c(C)nn(C)c3c(=O)n2C)c1,Percent Effect,"30.3 µM, […]",46.31%
O=C(CC1CC1)NCc1cn2c(n1)CN(C(=O)C1CCOCC1)CC2,Percent Effect,"30.3 µM, […]",-40.34%
Cc1ccc(OC2(C(=O)O)CCN(C(=O)c3cccc(F)c3)CC2)cn1,Percent Effect,"30.3 µM, […]",-5.312%
CNc1cncc(C2CCCN2C(=O)CCn2ccnc2)n1 (stereo unspecified),Percent Effect,"30.3 µM, […]",1.152%
COc1ccccc1C1(CNc2snc(Cl)c2C#N)CCOCC1,Percent Effect,"30.3 µM, […]",-16.98%
CC(C#N)CNC(=O)Nc1ccc(Br)cc1 (stereo unspecified),Percent Effect,"30.3 µM, […]",6.996%
COc1cccc(Nc2nc(C3CCCNC3)c3ccccn23)c1.Cl (stereo unspecified),Percent Effect,"30.3 µM, […]",2.866%
CNC(=O)N1CC[C@H]2N(C)CC[C@@]2(C(=O)Nc2ccccc2)CC1,Percent Effect,"30 µM, 30.03 µM",11.56%
O=C(O)C(F)(F)F.O=C(c1ccccc1)N1CCCC2(CCN2Cc2cccc(F)c2)C1 (stereo unspecified),Percent Effect,"30.3 µM, […]",54.88%
CC(=O)N[C@H]1CCN(c2nc(C)nc3c2c(C)nn3C)C1,Percent Effect,"30.3 µM, […]",15.16%
O=C(NCC(=O)N1CCCCC1)c1ccoc1,Percent Effect,"30 µM, 30.03 µM",-16.27%
Cl.O=C(Nc1cc(C(F)(F)F)c[nH]c1=O)C1CCCCN1 (stereo unspecified),Percent Effect,"30.3 µM, […]",10.48%
CN(Cc1ccsc1)C(=O)c1nc(N2CCCC2)ncc1Cl,Percent Effect,"30.3 µM, […]",20.2%
CC(Nc1ncnc2c1CCNCC2)c1nc2c(s1)CCCC2 (stereo unspecified),Percent Effect,"30.3 µM, […]",11.97%
CNC(=O)N1C[C@H]2N(c3ncccn3)CCC[C@@]2(C(=O)NCC2CC2)C1,Percent Effect,"30.3 µM, […]",18.69%
Cc1ccc(S(=O)(=O)N2CCN(CCC(N)=O)CC2)s1,Percent Effect,"30.3 µM, […]",13.04%
COc1cccc(CN2CCCC3(CCN(C(=O)c4ccco4)C3)C2)c1 (stereo unspecified),Percent Effect,"30 µM, 30.03 µM",53.43%
Cc1csc(CN2CCC[C@]3(C[C@@H](OCC4CC4)CO3)C2)n1.O=C(O)C(F)(F)F,Percent Effect,"30.3 µM, […]",2.266%
CC(C)CN1C[C@H]2N(c3ncccn3)CCC[C@@]2(C(=O)NCC2CC2)C1,Percent Effect,"30.3 µM, […]",11.67%
CCc1nc2c(NCC3COc4cc(OC)ccc4C3)ncnc2o1 (stereo unspecified),Percent Effect,"30.3 µM, […]",60.09%
O=C(NCCNc1ncccn1)N1CCCC1c1ccc(F)cc1 (stereo unspecified),Percent Effect,"30.3 µM, […]",15.04%
O=C(O)C(F)(F)F.O=C([C@H]1CN(CCc2ccccc2)C[C@H]2OCC[C@@H]12)N1CCCO1,Percent Effect,"30 µM, 30.03 µM",22.49%
Cc1cc(C)cc(OCn2ccc(C(=O)O)n2)c1,Percent Effect,"30.3 µM, […]",36.81%
O=C(NCC1CC1)Nc1cccc(N2CCN(CC3CC3)CC2)c1,Percent Effect,"30 µM, 30.03 µM",-6.352%
Cc1ccc(S(=O)(=O)N2CCN(CCCO)CC2)s1,Percent Effect,"30.3 µM, […]",55.51%
Nc1nnc(CCNC(=O)c2cccc(C3CCCNC3)c2)s1 (stereo unspecified),Percent Effect,"30.3 µM, […]",5.236%
Cc1[nH]c2ccc(C#N)cc2c1CCNc1ncnc2c1CCNCC2,Percent Effect,"30.3 µM, […]",16.81%
CN(Cc1ccccn1)C(=O)[C@H]1CO[C@H]2CCN(CC3CC3)C[C@H]2C1.O=C(O)C(F)(F)F.O=C(O)C(F)(F)F,Percent Effect,"30.3 µM, […]",67.47%
O=C1CC[C@H](C(=O)N(CCc2ccccc2)C2CCOC2)N1 (stereo partly specified),Percent Effect,"30.3 µM, […]",6.545%
Cc1noc2ncc(S(=O)(=O)Nc3cc(CC(C)(C)C)[nH]n3)cc12,Percent Effect,"30.3 µM, […]",32.33%
CC(C)N1CCC(NC(=O)c2cn(-c3ccc(F)cc3)nn2)C1 (stereo unspecified),Percent Effect,"30.3 µM, […]",-11.91%
COc1ccc2c(c1)OCC(Cc1ccc(C)nc1N)C2 (stereo unspecified),Percent Effect,"30.3 µM, […]",-0.8362%
